Here are results for 22 compounds from PubChem BioAssay AID588707 (Southern Research Specialized Biocontainment Screening …, 2011).

Results filed as inconclusive are left out. Activity calls are given as the source filed them.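 Rule for the calls: active = viability below 80% at one or more tested concentrations, flagged as toxic; inconclusive = replicate runs disagree on whether the viability criterion is met; inactive = viability at or above 80% at every dose.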

The nature of the assay: viability reduction of Vero E6 cells – cell-based, M17 leucyl aminopeptidase campaign, cytotoxicity control for P. falciparum PFM17LAP inhibitor project, dose response (AID 588707). As to conditions: CellTiter-Glo luminescence, 72 h; series mostly up to 50 µM. A general note: Cellular ATP, detected with luciferase, serves as a proxy for viable cell number.
As to `COC(=O)c1c(NC(=O)c2ccccc2C(=O)O)sc2c1CCCC2`, the compound was classed as inactive. Then `O=C(Nc1ccc(Cl)cc1)Nc1ccccc1C(=O)O`, with “inactive”; and `Cc1cc(=O)[nH]c(SCC(=O)Nc2ccccc2)n1`, with “inactive”. Then `N[C@@H](Cc1c[nH]c2ccccc12)C(=O)NO`, with “inactive”; and `Cc1ccc(NC(=O)CSc2nc(O)cc(=O)n2Cc2ccccc2)cc1`, with “inactive”. In the case of `COC(=O)c1cc(OC)c(OC)cc1NC(=O)c1sc2nc(C)ccc2c1N`, the outcome was inactive.

Consider `Cc1cc(SCC(=O)Nc2ccccc2C(=O)O)nc2ccccc12`, for which the result was inactive. On to `CC(C)C[C@H](N)C(=O)NO`, for which the compound was called inactive. Take `O=C(O)c1ccccc1C(=O)Nc1nc2c(s1)CCCC2`: the compound was classed as inactive. For `O=C1OCCC1Sc1nnc(NC2CCCCC2)s1` (configuration not stated), the call was inactive. Next, `CC1=C(C)CC(C(=O)Nc2nc(-c3cc(C)ccc3C)c(C)s2)C(C(=O)O)C1` (configuration not stated): “inactive”.

Consider `O=C(CSc1ccccc1)Nc1cccc2c1C(=O)NC2=O`, for which the call was inactive. As for `COC(=O)c1c(NC(=O)C2CCCCC2C(=O)O)sc2c1CCC(c1ccccc1)C2` (configuration not stated), the outcome was inactive. `O=C(CSc1nc(O)cc(=O)[nH]1)Nc1ccccc1`: the outcome was inactive. For the compound `COC(=O)c1ccccc1NC(=O)c1ccc2c(Cl)c3c(nc2c1)CCC3`, the compound was classed as inactive.

For the compound `NC(N)=NCCC[C@H](N)C(=O)NO`, the compound was called inactive. In the case of `O=C(CSc1nccc(=O)[nH]1)Nc1ccc(N2CCOCC2)cc1`, the call was inactive. With `COC(=O)c1ccccc1NC(=O)c1cc2cc3ccc(C)cc3nc2s1`, the result was inactive. In the case of `COC(=O)c1c(NC(=O)C2CC=CCC2C(=O)O)sc(C)c1-c1ccc(C)cc1` (configuration not stated), the outcome was inactive. Next, `COc1ccc(-c2nnc(NC(=O)C3CC(C)=C(C)CC3C(=O)O)s2)cc1` (configuration not stated): “inactive”; `COc1cc(NC(=O)CSc2ccccc2)c(C(=O)O)cc1OC`: “inactive”. On to `O=C(CSc1nccc(=O)[nH]1)Nc1ccc(Oc2ccccc2)cc1`, for which the compound was classed as inactive.
